Test results taken from the OligoGym collection.

molecular target: INPP5F; test: pooled miR-30 sensor sort-seq; sequence = guide strand; details: shRNA
Further: reference of the scale not given here.

| Sequence | sensor-assay potency score (higher = more potent) |
| --- | --- |
| TTCGTTTATAGCGCATTCCTGC | -0.611 |
| TTACTTTATCAACTTCATCATC | -1.34 |
| TACCAAGTTAATAATAACCTGT | -0.241 |

molecular target: INVS; test: as above; details: shRNA

| Sequence | sensor-assay potency score (higher = more potent) |
| --- | --- |
| TTAATATCTGGCAAACATCAGC | -0.861 |
| TAGAAGAGAATGTCCATCTTGG | 0.67 |
| TTTTAAAAACACTTTAACCGTT | -0.842 |
| TACTTGAGCATTATTTTCCAGT | -0.382 |
| TTTTATTCACATCTGCTCCTGC | 0.562 |
| TTCGTGAGAACAACCATAGATT | -0.97 |
| TTTGTTTTCTTCCTCTCGCTTT | 0.0611 |
| AACATCAGTAGCATCTACTTGA | 0.641 |
| TTGGTCAACTAGATCTACCCTT | 0.547 |
| TTTAAAAACACTTTAACCGTTT | -0.562 |
| TAAGACGTTATATTGCAGCTTT | 0.127 |
| TTATTTTCTATTAATATCTGGC | 0.295 |

molecular target: IP6K3; test: as above; details: shRNA

| Sequence | sensor-assay potency score (higher = more potent) |
| --- | --- |
| TTACACTTGTCCACCAGTCTTG | -0.0833 |
| TTTTCCAGCAACAAGAACCGAT | -0.15 |
| TTGCAGAGAAAGTACTTCTTAT | -0.832 |
| TTCATAGAACCTCTGCTCCCGG | -0.506 |
| ATATTTACACTTGTCCACCAGT | -0.684 |
| TGACACTACATTTTCCAGCAAC | -1.2 |
| TTCTTCCATAGTACTTGTCTTT | -1.16 |
| TTGTTCTCTGGGTACTCGGAGC | -1.42 |
| TATTTGAGATCTATAGCCCAGA | -0.584 |
| TTTTCTTCCATAGTACTTGTCT | 0.567 |
| TACACTTGTCCACCAGTCTTGT | -0.242 |
| TAGATGACAAGGAGAGAGCTGG | -0.213 |

molecular target: IPO11; test: as above; details: shRNA

| Sequence | sensor-assay potency score (higher = more potent) |
| --- | --- |
| TATACTTCTACTGCATTCCAGA | -0.431 |
| TTAACTTCAAAGTTGTAGCTGT | 0.668 |
| TATCTCTACACACATTATCTGT | -0.812 |
| TAATTCTAAACCATCTTCCAGA | -0.364 |
| TAACAGGAAACTAAGCAGCTAT | -0.294 |
| TAGCTGGGTGACAATCTCCGTA | -0.584 |
| TTTGTAGTAGAACTCGACCCAT | -0.362 |
| TTGTAGTAGAACTCGACCCATA | -0.751 |
| TAAATCTTGATCTTGAAGCAAG | -0.725 |
| TTCTTTAATAGCATCATCTGAA | -0.198 |
| TTCCACAACCTTGAGCACCTGA | 0.832 |
| TTGTTCTCCTAGCATCTCCTGC | -0.927 |
